Inconclusive results are not listed. Active and inactive are the calls of the source. Unless noted, no stated cut-off is given here; in the data, active means inhibition above about 30%; inactive means the rest.
Assays:
[1] = SK-BR-3 cell growth inhibitors, pilot screen, 24 h, human (AID 572;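 active means viability at or below 10% of carrier control in both of two separate runs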;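 further: compound exposure lasted between 18 and 24 h rather than exactly 24 h; 100% = carrier-treated control wells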); settings: SK-BR-3 viability, CellTiter-Glo luminescence, at 10 µM, stronger effect = lower value
[2] = HUVEC growth inhibition – cell-based, human, primary screen (AID 575;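 active means viability at or below 30% in both replicate assays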;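 further: 100% = median of untreated cell wells with 0.1% DMSO on each plate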); settings: HUVEC proliferation, CellTiter-Glo luminescence, 72 h; at 10 µM; stronger effect = lower value
[3] = growth inhibitors of H69AR lung tumor, primary screen, human, duplicate replicates (AID 580;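 active means viability at or under a set limit in both replicates, limit being median viability minus 3 SD, cut at about 48% in these data, passing the limit was not always enough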;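 further: 100% = mean luminescence of untreated wells and 0% = no signal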); settings: H69AR lung tumor cells viability, ATP luminescence, 72 h; at 10 µM; stronger effect = lower value
[4] = reversal of MRP1-mediated doxorubicin resistance, pilot screen, H69AR cells, doxorubicin co-treatment (AID 601;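 active means viability loss from added drug above about 55%, and viability with drug at most 40%, in both replicates, limit read from the data, passing the limit was not always enough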); settings: CellTiter-Glo, 72 h, at 10 µM; for differential viability (reversal): stronger effect = higher value
[5] = 384-well plate pilot, post-Golgi transport modulator project, inhibition of yeast transport mutant growth (AID 636; in the data active means inhibition above about 31%); settings: absorbance 615 nm, about 18 h, stronger effect = higher value
[6] = growth suppression of yeast trafficking mutant, preliminary HTS, modulators of trafficking downstream of Golgi apparatus project, 1536-format plate, OD 615 nm (AID 637); settings: yeast transport mutant growth, absorbance 615 nm, 18 h; stronger effect = higher value
[7] = OD615 S. cerevisiae growth inhibition, permissive medium, pilot counter-assay, permissive growth control for S. cerevisiae lifespan shortening project (AID 705;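 active means growth inhibition above 25% in both replicates, a cutoff set 3 SD above the mean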); settings: OD615, 24 h, at 10 µM, stronger effect = higher value
[8] = Restrictive medium S. cerevisiae growth inhibition, OD615, pilot screen of yeast lifespan reduction project, restrictive growth control (AID 706;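 active means growth inhibition above a set limit, 3 SD over mean compound inhibition, in both replicates, cut at about 43% in these data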;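 further: modified DeaD lifespan yeast strain shifted to restrictive glucose medium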); settings: OD615, 48 h, at 10 µM, stronger effect = higher value
[9] = viability gain of MRP-1-high H69AR cells under doxorubicin, pilot screen, MRP-1 activator project, CellTiter-Glo, duplicate (AID 807;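 active means viability increase at or above a cutoff of the median across tested compounds plus 3 SD, cut at about 8.5% in these data, passing the limit was not always enough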;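 further: compound pretreatment 18-22 h then 72 h combined with doxorubicin; 0% = doxorubicin alone and 100% = vehicle without doxorubicin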); settings: H69AR viability with doxorubicin, CellTiter-Glo luminescence; at 10 µM; stronger effect = higher value
[10] = growth suppression of beta-catenin knockout HCT116, pilot screen, human colon tumor cells (AID 823;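 active means cell viability at or below a set limit in both duplicate runs, the limit being the all-compound median minus 4 SD, cut at about 23% in these data, passing the limit was not always enough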;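 further: 0% = wells killed by 20 µM Hyamine and 100% = untreated DMSO cell wells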); settings: CellTiter-Glo, 60 h, at 10 µM, stronger effect = lower value
[11] = growth suppression of PTEN-deleted HCT116, pilot screen, cell-based, HCT116 clonal line, CellTiter-Glo (AID 824;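 active means viability at or below 27.92% in each of two runs, the all-compound median minus 4 SD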;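 further: 0% = 20 µM Hyamine control and 100% = vehicle cell control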); settings: 60 h, at 10 µM, stronger effect = lower value
[12] = inhibitors of the yeast RAM network, pilot screen, dse1pr::URA3 reporter, 5-FOA selection (AID 869;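 active means inhibition over a set limit, the all-compound mean plus 3 SD, in both replicate runs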;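 further: 0% = DMSO wells with no growth and 100% = 10 µM 1-NA-PP1 with full growth; RAM network block rescues cells from 5-FOA so hits raise OD615 growth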); settings: S. cerevisiae dse1pr::URA3 5-FOA growth, OD615, 2 d; at 10 µM; stronger effect = higher value; strain carries analog-sensitive mutant Cbk1 kinase
[13] = H69AR cells + 2 uM doxorubicin, measured here: viability with 2 uM doxorubicin, stronger effect = lower value
[14] = H69AR cells, compound alone cytotoxicity

| Structure (SMILES) | viability [1] | viability [2] | viability [3] | differential viability (reversal) ([4]; H69AR cells + 2 uM doxorubicin) | viability [4, 13] [%] | viability [4, 14] [%] | inhibition [5] | inhibition [6] | growth inhibition [7] | growth inhibition [8] | viability increase [9] | viability [10] | viability [11] | inhibition [12] |
| --- | --- | --- | --- | --- | --- | --- | --- | --- | --- | --- | --- | --- | --- | --- |
| Cc1ccc2c(c1C)NC(C(=O)O)C1CC=CC21 (stereo not drawn) | 91% (inactive) | 98.1% (inactive) | 98.2% (inactive) | 1.46% (inactive) | 96.7 | 98.2 | -1.73% (inactive) | -1.09% (inactive) |  |  |  |  |  |  |
| O=C(CSc1nnc(-c2ccccn2)n1Cc1ccccc1)N1CCCC1 | 109% (inactive) | 104% (inactive) | 98.8% (inactive) | 10.9% (inactive) | 87.9 | 98.8 | -8.67% (inactive) | -6% (inactive) |  |  |  |  |  |  |
| CCN(CC)C(=O)c1ccc(O)c(OC)c1 | 100% (inactive) | 90.7% (inactive) | 101% (inactive) | 0.23% (inactive) | 101 | 101 | -4.94% (inactive) | -5% (inactive) |  |  |  |  |  |  |
| COc1ccc(C(NC(C)=O)c2ccc3cccnc3c2O)c(OC)c1 (stereo not drawn) | 65% (inactive) | 3.65% (active) | 23% (active) | -22.1% (inactive) | 45.1 | 23 | -6.4% (inactive) | 1.09% (inactive) |  |  |  |  |  |  |
| C=C(C)Cn1c(CCCNC(=O)C(C)(C)C)nc2ccccc21 | 104% (inactive) | 92.9% (inactive) | 102% (inactive) | 0.305% (inactive) | 101 | 102 | -3.47% (inactive) | -4% (inactive) |  |  |  |  |  |  |
| O=C(O)C1CCCN1C(=O)c1cccs1 (stereo not drawn) | 114% (inactive) | 88.3% (inactive) | 103% (inactive) | 3.11% (inactive) | 100 | 103 | 3.15% (inactive) | -2.58% (inactive) |  |  |  |  |  |  |
| CCCC1c2ccc(C)n2CCN1C(=O)Nc1ccccc1Cl (stereo not drawn) | 92% (inactive) | 92.2% (inactive) | 93.5% (inactive) | 6.95% (inactive) | 86.6 | 93.5 | 2.73% (inactive) | 8.2% (inactive) |  |  |  |  |  |  |
| [O-][n+]1onc2c1CCc1nnc(-c3ccccc3)cc1-2 | 93.5% (inactive) | 113% (inactive) | 76.2% (inactive) | 43.7% (inactive) | 32.6 | 76.2 | -1.18% (inactive) | 8.03% (inactive) |  |  |  |  |  |  |
| Cc1cccc(OCC(=O)Nc2cc(C)ccc2O)c1 | 105% (inactive) | 75.3% (inactive) |  | -14% (inactive) | 51.4 | 37.4 | -6.16% (inactive) | 0.18% (inactive) |  |  |  |  |  |  |
| CC1(C)Cc2c(C#N)c(SCCC#N)nc(N3CCOCC3)c2CS1 | 83% (inactive) | 86.6% (inactive) | 84.2% (inactive) |  |  |  | -3.42% (inactive) | -4.84% (inactive) |  |  |  |  |  |  |
| CCOC(=O)c1[nH]c(CSc2nnc(-c3ccc(OC)cc3)o2)c(C(=O)OCC)c1C | 56% (inactive) | 72.3% (inactive) |  | 0.61% (inactive) | 37.4 | 38 | -3.24% (inactive) | -4.36% (inactive) |  |  |  |  |  |  |
| CCOC(=O)c1nnc2ccnn2c1N | 74% (inactive) | 87.9% (inactive) | 109% (inactive) | 1.61% (inactive) | 107 | 109 | -4.79% (inactive) | -2.91% (inactive) |  |  |  |  |  |  |
| CCCNC(=O)c1cc(-c2ccco2)on1 | 77% (inactive) | 88.3% (inactive) | 97.4% (inactive) |  |  |  | -1.87% (inactive) | 2.73% (inactive) |  |  |  |  |  |  |
| CCN(CCO)C(=O)CC(c1ccccc1)c1cc(Br)ccc1O (stereo not drawn) | 101% (inactive) | 101% (inactive) | 93.8% (inactive) | -3.22% (inactive) | 97 | 93.8 | -2.3% (inactive) | -3.09% (inactive) |  |  |  |  |  |  |
| Cc1cc(CN2CCN(CCC#N)CC2)c(O)c(C2(C)CCCCC2)c1 | 106% (inactive) | 54.2% (inactive) |  | -12.2% (inactive) | 77.1 | 64.9 | 1.1% (inactive) | 39.4% (active) |  |  |  |  |  |  |
| CCOCC(=O)Nc1c(C(=O)Nc2ccc(OC)cc2OC)oc2ccccc12 | 65.5% (inactive) | 50.9% (inactive) | 48% (active) | -0.305% (inactive) | 48.3 | 48 | -6.62% (inactive) | -3.77% (inactive) |  |  |  |  |  |  |
| CC(C)(C)c1ccc(C(O)CCCN2CCC(C(O)(c3ccccc3)c3ccccc3)CC2)cc1 (stereo not drawn) | 91% (inactive) | 1.7% (active) |  | 0.38% (inactive) | 1.16 | 1.54 | -1.95% (inactive) | -1% (inactive) |  |  |  |  |  |  |
| COc1cccc(/C=N/n2c(-c3ccco3)nc3ccccc3c2=O)c1 | 71% (inactive) | 105% (inactive) | 73.2% (inactive) | -12.3% (inactive) | 85.4 | 73.2 | -6.76% (inactive) | 2.36% (inactive) |  |  |  |  |  |  |
| CCOC(=O)c1ccccc1NC1c2ccccc2C(=O)N1C1CCN(C(=O)OCC)CC1 (stereo not drawn) | 126% (inactive) | 76.2% (inactive) | 80.5% (inactive) | 37.6% (inactive) | 42.9 | 80.5 | -4.13% (inactive) | -3.17% (inactive) | 3.84% (inactive) | 4.88% (inactive) | -7.16% (inactive) | 50.3% (inactive) | 46.2% (inactive) | 1.9% (inactive) |

Source: PubChem BioAssay
